This note sets out measurements from PubChem BioAssay (NCI).

The panel holds about 83,000 compounds, 20% with a hit somewhere; the sample as a whole holds those more often.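 Percent growth is the endpoint: 0 to 100 indicates growth inhibition (40 means 60% inhibition), 0 means no net growth, and negative values indicate cell death.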 Unmarked numbers belong to inactive results. Active and inactive are the calls of the source. How the source made its calls: active means growth percent below 10; inactive means the rest.

Among the test systems are HCT-15 colon; HT29 colon; SNB-75 CNS; SNB-19 CNS; U251 CNS; PC-3 prostate; SK-MEL-5 melanoma; UACC-62 melanoma; LOX IMVI melanoma; SK-MEL-28 melanoma.
Holding throughout (test): NCI-60 one-dose screen, 48 h (100 = growth as untreated, 0 = no growth, -100 = all killed)
What all share (details): 10 µM unless noted

Consider `COc1cc2c(=O)n(CCCN(C)C)c3c4cc[nH]c4ncc3c2cc1OC`, for which the growth is 54.7% with HCT-15 colon; 16.2% in the test with HT29 colon; 47.9% in the test with SNB-75 CNS; 36.6% in the test on SNB-19 CNS; 35.1% in the test with U251 CNS; 32.8% in the test on PC-3 prostate. Besides, the growth in the test with SK-MEL-5 melanoma is 80.9%; with UACC-62 melanoma, 54.5%; in the test on LOX IMVI melanoma, 25.3%; in the test with SK-MEL-28 melanoma, 89.9%.

Turning to `Clc1cc2nc(-c3ccccc3)c(-c3ccccc3)nc2cc1Cl`, the growth in the test on HCT-15 colon is 88.7%; in the test on HT29 colon, 88.5%; in the test with SNB-75 CNS, 87.9%; with SNB-19 CNS it was 102%; with U251 CNS, 95.7%; with PC-3 prostate it was 77.3%. Moreover, the growth in the test with SK-MEL-5 melanoma is 89.4%; in the test with UACC-62 melanoma, 84.7%; in the test with LOX IMVI melanoma, 86.2%; in the test with SK-MEL-28 melanoma, 101%.

With `CCC1=CC2CN(C1)Cc1c([nH]c3ccccc13)[C@@](C(=O)OC)(c1cc3c(cc1OC)N(C)[C@H]1[C@@](O)(C(=O)OC)[C@H](OC(C)=O)[C@]4(CC)C=CCN5CC[C@]31[C@@H]54)C2` (stereo not given in full), the growth with HCT-15 colon is 21.5%; with HT29 colon it was 2.55% (active); with SNB-75 CNS it was -5.65% (active); with SNB-19 CNS, 53.6%; with U251 CNS it was 11%; in the test with PC-3 prostate it was 34.5%. In addition, the growth was -46.9% (active) with SK-MEL-5 melanoma, 43.6% with UACC-62 melanoma, 20% with LOX IMVI melanoma and 62.1% in the test on SK-MEL-28 melanoma.

Take `Cc1ccc(NC(=O)c2sc3nc4c(cc3c2N)C(=O)CCC4)cc1Cl`: the growth in the test on HCT-15 colon was 97.3%; in the test with HT29 colon it was 97.5%; with SNB-75 CNS, 110%; with SNB-19 CNS, 114%; with U251 CNS, 97.9%; with PC-3 prostate, 104%. In addition, the growth in the test with SK-MEL-5 melanoma was 102%; in the test with UACC-62 melanoma it was 108%; in the test with LOX IMVI melanoma, 99.2%; with SK-MEL-28 melanoma it was 108%.

As for `CS(=O)(=O)c1ccc(C(=O)N/N=C/c2cccc3ccccc23)cc1`, the growth with HCT-15 colon was 49.8%; with HT29 colon, 49.5%; with SNB-75 CNS, 89.7%; in the test on SNB-19 CNS, 79.8%; in the test on U251 CNS it was 76.3%; in the test with PC-3 prostate, 78.8%. Also, the growth in the test on SK-MEL-5 melanoma is 67.2%; with UACC-62 melanoma, 61.6%; in the test on LOX IMVI melanoma, 72.4%; in the test on SK-MEL-28 melanoma it was 89.4%.

Turning to `COc1ccc(CNc2c3ccccc3nc3ccc(OC)cc23)cc1`, the growth is 5.34% (active) with HCT-15 colon; -2.9% (active) in the test on HT29 colon; 27.4% in the test with SNB-75 CNS; 22.7% with SNB-19 CNS; 16.1% in the test on U251 CNS; 5.53% (active) in the test with PC-3 prostate. In addition, the growth with SK-MEL-5 melanoma is 11.1%; in the test with UACC-62 melanoma, 42.6%; in the test with LOX IMVI melanoma, -75.1% (active); in the test with SK-MEL-28 melanoma it was 41.3%.

For `CC(CN1CCN(CC(C)Nc2ccnc3cc(Cl)ccc23)CC1)Nc1ccnc2cc(Cl)ccc12` (stereo not given), the growth in the test on HCT-15 colon was -1.75% (active); in the test with HT29 colon, -19.7% (active); with SNB-75 CNS, -26.8% (active); in the test on SNB-19 CNS it was 31.6%; with U251 CNS, 0.467% (active); in the test with PC-3 prostate, 26.2%. For the same compound, the growth in the test on SK-MEL-5 melanoma is -97.6% (active); with UACC-62 melanoma, -62.7% (active); with LOX IMVI melanoma, -86.1% (active); in the test on SK-MEL-28 melanoma, -91.4% (active).

As to `CC(=O)Nc1ccc(/C=N/N2CCCCCC2)cc1`, the growth with HCT-15 colon is 102%; in the test on HT29 colon, 102%; with SNB-75 CNS, 86.2%; in the test with SNB-19 CNS, 91.8%; with U251 CNS it was 90.4%; with PC-3 prostate it was 109%. For the same compound, the growth in the test with SK-MEL-5 melanoma was 106%; with UACC-62 melanoma it was 95.9%; in the test on LOX IMVI melanoma, 101%; with SK-MEL-28 melanoma, 103%.

With `ClCc1c(Cl)c(Cl)c(Cl)c(CCl)c1Cl`, the growth in the test on HCT-15 colon was 4.87% (active); with HT29 colon, -78.4% (active); in the test on SNB-75 CNS, 89%; in the test with SNB-19 CNS, 58.7%; in the test on U251 CNS, -25.4% (active); with PC-3 prostate, 8.08% (active). For the same compound, the growth in the test with SK-MEL-5 melanoma is 61.3%; in the test with UACC-62 melanoma, 103%; in the test on LOX IMVI melanoma, -79% (active); with SK-MEL-28 melanoma it was 88.7%.

On to `COc1cc(OC)c(C(=O)/C=C/c2cccc(OC(C)=O)c2)cc1CC=C(C)C`, for which the growth in the test on HCT-15 colon is 55%; in the test on HT29 colon, 84.2%; in the test on SNB-75 CNS, 77.5%; in the test with SNB-19 CNS it was 101%; in the test with U251 CNS it was 44.6%; with PC-3 prostate, 36%. Further, the growth in the test on SK-MEL-5 melanoma is 64.2%; with UACC-62 melanoma, 47.3%; with LOX IMVI melanoma, 48.3%; with SK-MEL-28 melanoma, 67.8%.

Regarding `O=S1(=O)NCCN1CCNc1nccc(-c2c(-c3cccc(O)c3)nc3sccn23)n1`, the growth is 127% in the test on HCT-15 colon; 71.6% in the test on HT29 colon; 73.3% in the test with SNB-75 CNS; 122% in the test with SNB-19 CNS; 120% with U251 CNS; 78.5% with PC-3 prostate. For the same compound, the growth in the test with SK-MEL-5 melanoma was 94.4%; in the test with UACC-62 melanoma, 6.31% (active); in the test with LOX IMVI melanoma it was 55%; in the test with SK-MEL-28 melanoma, 31.3%.

As for `C#C[C@]1(O)CC[C@H]2[C@@H]3CC=C4c5sc(-c6cccc(Br)c6)nc5CC[C@]4(C)[C@H]3CC[C@@]21C`, the growth was 61.7% with HCT-15 colon; 83.1% with HT29 colon; 59% with SNB-75 CNS; 84.6% in the test on SNB-19 CNS; 70.9% with U251 CNS; 57.2% in the test on PC-3 prostate. In addition, the growth with SK-MEL-5 melanoma is 99.9%; in the test with UACC-62 melanoma, 89.9%; in the test on LOX IMVI melanoma, 71.6%; with SK-MEL-28 melanoma it was 54.7%.

Regarding `CC1=CC(=O)OC1C/C=C(\C)CCC1[C@@]2(C)CCC[C@@](C)(C(=O)O)C2CC[C@@]1(C)O` (stereo not given in full), the growth in the test on HCT-15 colon is 14.1%; with HT29 colon, 86.8%; with SNB-75 CNS, 74%; with SNB-19 CNS, 53.3%; in the test with U251 CNS it was 35.4%; in the test with PC-3 prostate, 59.1%. The growth with SK-MEL-5 melanoma was -23.8% (active); in the test with UACC-62 melanoma, 15.4%; in the test with LOX IMVI melanoma it was 97.3%; with SK-MEL-28 melanoma, 26.7%.
